Screening results from PubChem BioAssay.
Only some compounds are listed: those with a hit (about 5.4% of all), similar ones and a draw of the others.
VP16 counter – Gal4-VP16 reporter inhibition counter-screen; 310,000 compounds, 3.5% hits; Potency, µM (titrated, usually from 53.6 µM), hits mostly inhibitors; Drosophila S2 Gal4-VP16 UAS-luciferase, luminescence, 20 h; AID 2546;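 also: Gal4-VP16 expression switched on by copper sulfate through the metallothionein promoter; nearly all actives have a fitted effect of over 50% in size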
RORg inh – ROR gamma (mouse) transcription inhibition; P51450; Drosophila S2 Gal4-RORgamma UAS-luciferase reporter, 20 h; Potency, µM (top dose mostly 53.6 µM), most hits filed as inhibitors; 310,000 compounds, 5.4% hits; AID 2551; also: nearly all actives have a fitted effect of over 60% in size
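Luciferase reporter read in Schneider cells carrying Gal4-RORγ (mouse) and UAS-Photinus luciferase; cells given compound 1 h before 700 uM copper sulfate induction, then incubated 20 h at ambient temperature.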
p53 reactivation – mutant p53 re-activation in reporter cells. AID 504706. H1299 p53-A138V BP100-luciferase reporter, luminescence, 24 h. Potency, µM (highest dose often 92.2 µM), actives largely listed as activators. 320,000 compounds, 0.063% hits; also: nearly all actives have a fitted effect of over 45% in size
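H1299 (p53-null), stable ts p53-A138V + BP100-Luc; 1000 cells/well, Opti-MEM/10% FBS; cpd 4 pt, 1:5; 24 h, 37 deg C, 5% CO2; detection reagent 10 min RT; luminescence.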
CtBP-E1A blk – CtBP/E1A binding inhibition; 340,000 compounds, 0.49% hits; AlphaScreen GST-E1A/His-CtBP binding, 1536-well; active compounds read low; activity change, % (test concentration not listed); in the data active = activity change below about -65%; inconclusive = mostly about -30% to -63%
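Protein mix (5X: 125 nM each GST-E1A, His-CtBP) was incubated with pinned compound 2 h at 37 deg C in dark, in 50 mM Tris pH 8.0 buffer with 300 mM NaCl. Glutathione donor and nickel acceptor beads followed; AlphaScreen signal read after 1 h.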
Six1-Eya2 blk – inhibitors of human Six1/Eya2 interaction | Q15475+O00167 | activity change, % (concentration not given with the values) | AlphaScreen GST-Six1/His-Eya2 binding, biochemical; active compounds read low | 360,000 compounds, 0.56% hits | AID 651725; in the data active = activity change below about -65%; inconclusive = mostly about -30% to -63%
Target sequence (O00167 whole entry, looked up): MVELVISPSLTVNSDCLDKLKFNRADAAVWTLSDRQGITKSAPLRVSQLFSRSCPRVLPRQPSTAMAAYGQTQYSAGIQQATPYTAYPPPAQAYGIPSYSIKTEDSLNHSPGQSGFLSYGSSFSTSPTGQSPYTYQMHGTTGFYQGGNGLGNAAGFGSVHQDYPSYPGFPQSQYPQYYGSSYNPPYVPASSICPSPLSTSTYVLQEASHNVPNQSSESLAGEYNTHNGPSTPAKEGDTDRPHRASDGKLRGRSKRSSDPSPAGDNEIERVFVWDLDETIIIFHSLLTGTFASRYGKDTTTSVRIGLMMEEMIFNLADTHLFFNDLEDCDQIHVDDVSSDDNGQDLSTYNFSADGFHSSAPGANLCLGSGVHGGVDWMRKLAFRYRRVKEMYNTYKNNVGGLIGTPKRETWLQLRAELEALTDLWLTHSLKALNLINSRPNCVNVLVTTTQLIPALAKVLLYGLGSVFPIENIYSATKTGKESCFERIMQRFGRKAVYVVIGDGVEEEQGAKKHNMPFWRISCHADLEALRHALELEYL
Target sequence (Q15475 whole entry, looked up): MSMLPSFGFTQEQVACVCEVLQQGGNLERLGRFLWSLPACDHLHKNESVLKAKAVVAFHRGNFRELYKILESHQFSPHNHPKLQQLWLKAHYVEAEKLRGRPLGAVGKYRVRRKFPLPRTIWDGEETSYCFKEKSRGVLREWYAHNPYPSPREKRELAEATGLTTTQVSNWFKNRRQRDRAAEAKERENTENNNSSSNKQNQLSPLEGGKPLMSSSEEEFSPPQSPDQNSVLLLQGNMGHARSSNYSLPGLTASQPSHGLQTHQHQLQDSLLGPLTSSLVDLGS
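Homogeneous AlphaScreen proximity assay pairing GST-Six1 with His-tagged Eya2 (added as 5X mix: 250 nM and 500 nM) in 50 mM Tris pH 8.0, 300 mM NaCl, 1 mM TCEP. Glutathione donor and nickel acceptor beads; 1 h, 37 °C, dark.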
Hits are given with their value; n = inactive; u = inconclusive; x = not tested or not shown; ! = not confirmed by another sample; [ ] = another dose, or the depositor's remark. Unless noted, calls follow the shape of the dose curve; as a rule, active = well fitted curve in the direction sought with a large enough effect; inconclusive = small, poorly fitted or top-dose-only effect, or another doubt; inactive = no such curve, though single readings can be large; an effect the other way counts as inactive or inconclusive.

SMILES	VP16 counter	RORg inh	p53 reactivation	CtBP-E1A blk	Six1-Eya2 blk
O=C(Nc1cccc(-c2nnc(-c3ccccc3)o2)c1)c1ccco1	n	n	n	n	n
COc1ccccc1/C=C/C=N/n1c(COc2ccccc2)n[nH]c1=S	n	3.55µM	n	n	n
Cc1cccc(NC(=O)C2CC(=O)NC(Nc3nc4ccccc4s3)=N2)c1 (configuration not stated)	u	n	n	x	x
CC1=NN(C(N)=S)C(=O)C1N=Nc1cccc(Cl)c1C (configuration not stated)	1µM	0.35µM	u	x	n
CCCNC(=O)c1cc(C2CCCN(C(=O)c3ccccc3)C2)on1 (configuration not stated)	x	x	x	n	n
O=C(c1ccc(Cl)cc1)N1CCN(c2ccc(N3CCOCC3)nn2)CC1	x	x	x	n	n
CC[C@H](CC[C@@H](C)C1CC[C@H]2[C@@H]3CC=C4C[C@@H](O)CC[C@]4(C)[C@H]3CC[C@]12C)C(C)C (some centres not stated)	n	n	x	x	x
O=C(c1cnccn1)N1CCC2(CCCN(c3ccncc3)C2)CC1	n	n	x	x	x
COC(=O)[C@@H]1C[C@H]1[C@@H](NS(=O)(=O)c1ccc(-c2ccccc2)cc1)c1ccccc1	n	n	x	x	x
CC(C)CN1CCC(=O)N(C(CSc2ccc(Br)cc2)Cc2ccccc2)CC1 (configuration not stated)	n	u	x	x	x
Cc1cccc(-n2c(-c3ccncc3)n[nH]c2=S)c1C	n	n	n	n	n
Cc1cc(OCC(=O)NNC(=S)NC(=O)c2ccc(Br)o2)ccc1Cl	n	7.9µM	n	n	n
COc1ccc(NC(=O)/C=C/c2cc(Br)ccc2OC)cc1	n	u	n	n	n
O=C1N/C(=C/c2ccc(N3CCOCC3)o2)C(=O)N1c1ccccc1	1.58µM	5.62µM	n	n	n
C/C(=N/Nc1ncc(C(F)(F)F)cc1Cl)c1ccncc1	u	u	n	n	n
COc1ccc(-n2c(=S)[nH]c3cc(C(=O)NCc4ccccc4)ccc3c2=O)c(OC)c1	u	20µM	n	n	n
COc1ccc(CN(C)CC(=O)N2CCc3ccccc3C2)cc1	n	n	n	n	n
O=C(COc1ccc(Cl)cc1)c1ccc(O)cc1O	1.4µM	0.16µM	u	n	n
COc1c(-c2ccc(O)c(O)c2)oc2cc(O)cc(O)c2c1=O	11µM!	u	n	n	n
COc1cc(C(=O)Nc2cc(C)ccn2)ccc1OCC(=O)N1CCOCC1	n	n	n	n	n
CC[C@H](C)[C@H](NC(=O)[C@@H]1CCCN1C(=O)[C@H](C)NC(=O)[C@H](CC(N)=O)NC(=O)[C@@H]1CCCN1C(=O)[C@@H]1CCCN1C(=O)[C@H](CCCN=C(N)N)NC(=O)[C@H](Cc1ccc(O)cc1)NC(=O)[C@H](C)NC(=O)[C@@H]1CCCN1C(=O)[C@@H]1CCCN1C(=O)[C@@H](N)[C@@H](C)O)C(=O)N[C@@H](CC(C)C)C(=O)O	n	n	x	x	x
CCCCN(C(=O)Nc1ccc(OCC)cc1)C1CCN(C(C)=O)CC1	n	n	n	n	n
CCCCCCSc1ccc([C@@H]2[C@H]3C(=O)N(CC)C(=O)[C@H]3[C@]3(C(=O)OC)CCCCN23)cc1OC	x	x	n	n	n
Cc1cccc2sc(NNC(=O)C3COc4ccccc4O3)nc12 (configuration not stated)	11µM	6.3µM	n	n	n
Cc1cccc(CCNC(=O)c2cccc(N3CCCC3=O)c2)c1	n	10µM	n	x	n
SMILES	VP16 counter	RORg inh	p53 reactivation	CtBP-E1A blk	Six1-Eya2 blk
CC(=O)Nc1ccc(-c2csc(NC(=O)CC(NC(C)=O)c3ccccc3)n2)cc1 (configuration not stated)	n	n	n	n	n
COc1ccc(C2=Nn3c(nnc3-c3cc(OC)ccc3OC)SC2)c(OC)c1	n	n	x	x	x
Cc1cc(C)cc(C(=O)NC(=S)Nc2cccnc2)c1	u	10µM	n	n	n
NC(=O)C1CCN(C(=S)NCCc2ccccc2)CC1	n	n	n	n	n
C#CCOc1c(Br)cc(/C=N/O)cc1OCC	n	n	n	n	n
COC(=O)c1ccc(-c2noc(CN(Cc3nccn3C)C(C)C)n2)cc1	n	10µM	n	x	n
COc1ccc(C(=O)NC2=NCCS2)cc1S(=O)(=O)N1CCCCC1C (configuration not stated)	n	14µM	n	x	n
CSc1ccccc1NC(=S)NC1CCCC1	7.1µM	6.3µM	n	n	n
O=C(CCCCCn1c(=S)[nH]c2cc3c(cc2c1=O)OCO3)N1CCN(c2ccccc2)CC1	n	u	n	n	n
CNc1cncc(-c2cccc(NS(C)(=O)=O)c2)n1	x	x	x	-66.7	u
Cc1ncc(CO)c(/C=N/NC(=O)c2ccoc2C)c1O	x	x	n	-87	-82
FC(F)C(F)(F)Oc1cccc(-c2n[nH]c(=S)n2Cc2ccccc2)c1	x	x	n	n	n
C=C1CC[C@@H]2[C@](C)(CO)[C@H](O)CC[C@@]2(C)[C@@H]1/C=C/C1=CCOC1=O	n	n	n	x	n
O=[N+]([O-])c1ccccc1/C=N/Nc1nc(N2CCCC2)nc(N2CCCC2)n1	n	13µM	n	n	n
C=CCNC(=S)N/N=C/c1ccc(-c2ccc(Br)cc2)o1	0.4µM	0.35µM	n	n	n
Fc1ccccc1/C=N/Nc1nc2ccccc2o1	11µM	6.3µM	u	n	n
O=C(CCl)N1c2ccccc2SCC1c1ccccc1 (configuration not stated)	14µM	11µM	n	n	n
CC(=O)/C(=N\Nc1cccc(Cl)c1)Sc1cccc2cccnc12	u	3.2µM	n	n	n
OC/C=C/c1ccccc1	n	n[10 µM]	x	x	x
COc1cccc(NC(=S)Nc2ccc(F)cc2)c1	u	16µM	u	n	n
Cc1cc(-n2c(C)cc(C(=O)CSc3nc(N)cc(=O)[nH]3)c2C)no1	22µM	u	n	n	n
O=[N+]([O-])c1ccc(N=Nc2ccc(O)cc2O)cc1	0.631µM	u	u	n	n
S=C(NCc1ccc(Cl)cc1)NN1CCOCC1	u	10µM	n	n	n
Cc1nnc(NC(=O)c2ccc(S(=O)(=O)N3CCc4ccccc4C3)cc2)o1	5µM	1.3µM	n	n	n
CCCC1S/C(=N/N=C/c2ccco2)NC1=O (configuration not stated)	3.2µM	1.6µM	n	n	n
SMILES	VP16 counter	RORg inh	p53 reactivation	CtBP-E1A blk	Six1-Eya2 blk
Fc1ccc(-c2csc(NC(=S)Nc3ccccc3)n2)cc1	3.16µM	0.891µM	n	n	n
O=C(NC(=S)Nc1ccc(N2CCOCC2)cc1)c1cccc(Cl)c1Cl	5µM	3.2µM	n	n	n
CN1C(=O)/C(=C/c2ccccc2OCc2ccc(C(=O)O)cc2)NC1=S	n	n	n	n	n
O=C(CN1C(=O)NC2(CCCc3ccccc32)C1=O)NCc1ccc(Cl)cc1Cl (configuration not stated)	x	x	x	n	n
Oc1ccc(CNc2ccccc2F)c2cccnc12	u	10µM	n	-94	-91
CC(Cl)C(=O)Nc1ncc(C(F)(F)F)cc1Cl (configuration not stated)	n	n	n	n	n
Cc1ccc(NN2C(=O)C=CC2=O)cc1	n	n	n	n	n
CCCNc1nc2c(c(=O)n(C)c(=O)n2C)n1Cc1cccc(C)c1	5.01µM	n	n	n	n
Cc1cc(C(=O)NCCc2ccc(S(=O)(=O)NC(=O)NN3CCCCCC3)cc2)no1	n	n	x	x	x
CCOC(=O)N1CCN(C(=O)c2ccc3c(=O)n(-c4cc(OC)ccc4OC)c(=S)[nH]c3c2)CC1	n	n	n	n	n
NC(=O)c1sc2cc(C(F)(F)F)cnc2c1-c1ccccc1	n	n	n	n	n
